# Source: article PMC7862700, “An all-to-all approach to the identification of sequence-specific readers for epigenetic DNA modifications on cytosine”
# Assays:
# Test in all cases: DAPPL (digital affinity profiling via proximity ligation, sequencing); 10 mM Tris-HCl pH 7.5, 50 mM NaCl, 1 mM DTT, 4% glycerol, room temperature, 30 min; GST-TFs on glutathione beads, 16-mer random dsDNA library, 0.1% formaldehyde crosslink after washing; high values mean tight binding
# FEV = target: T1, FEV (Homo sapiens, UniProt Q99581 1-238); details: protein: recombinant; tags: N-terminal GST; dsDNA, one strand shown
# T1 sequence: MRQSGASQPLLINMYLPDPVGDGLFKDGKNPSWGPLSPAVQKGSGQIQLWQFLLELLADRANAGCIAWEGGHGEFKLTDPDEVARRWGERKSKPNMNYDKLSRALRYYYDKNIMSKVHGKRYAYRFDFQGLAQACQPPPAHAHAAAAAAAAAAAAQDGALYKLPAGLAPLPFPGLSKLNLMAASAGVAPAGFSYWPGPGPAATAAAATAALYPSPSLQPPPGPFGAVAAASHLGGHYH
# Outline: (§1)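 Beads coated with glutathione captured GST-fused human transcription factors that had been expressed in yeast, and the factors were then given DNA barcodes and pooled with a tag-only sample. The pools were incubated with 200 nmole of a random double-stranded 16-mer DNA library in Tris/NaCl/DTT/glycerol buffer for 30 min at room temperature, washed, crosslinked with 0.1% formaldehyde and proximity-ligated with BsaI/T4 ligase at 37 °C for 1 h. PCR amplification and Illumina NextSeq500 sequencing came last. Binding signal is each hexamer's read frequency for a factor divided by its frequency for the tag-only sample.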
# ETV5 = ETV5 (Homo sapiens, UniProt P41161 1-510); details: protein: recombinant; tags: N-terminal GST; dsDNA, one strand shown
# Sequence of ETV5 (P41161 whole entry): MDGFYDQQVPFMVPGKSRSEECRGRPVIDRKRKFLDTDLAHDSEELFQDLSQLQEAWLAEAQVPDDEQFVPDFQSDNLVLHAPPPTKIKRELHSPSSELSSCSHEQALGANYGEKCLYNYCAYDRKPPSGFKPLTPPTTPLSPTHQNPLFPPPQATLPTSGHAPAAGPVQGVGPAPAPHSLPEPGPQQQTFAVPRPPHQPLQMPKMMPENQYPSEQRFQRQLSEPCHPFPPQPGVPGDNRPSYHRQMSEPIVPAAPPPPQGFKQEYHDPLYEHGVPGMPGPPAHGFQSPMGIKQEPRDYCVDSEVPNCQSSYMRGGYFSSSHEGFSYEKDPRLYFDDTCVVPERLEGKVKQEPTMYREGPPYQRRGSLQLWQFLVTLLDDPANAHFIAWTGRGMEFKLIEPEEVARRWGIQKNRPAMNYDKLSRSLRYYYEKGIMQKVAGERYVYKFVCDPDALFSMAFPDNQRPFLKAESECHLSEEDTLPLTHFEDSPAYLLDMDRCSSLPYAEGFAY
# Outline: as §1
# HSF1 = HSF1 (Homo sapiens, UniProt Q00613 1-529); details: protein: recombinant; tags: N-terminal GST; chain copies: 3; dsDNA, one strand shown
# Sequence of HSF1 (Q00613 whole entry): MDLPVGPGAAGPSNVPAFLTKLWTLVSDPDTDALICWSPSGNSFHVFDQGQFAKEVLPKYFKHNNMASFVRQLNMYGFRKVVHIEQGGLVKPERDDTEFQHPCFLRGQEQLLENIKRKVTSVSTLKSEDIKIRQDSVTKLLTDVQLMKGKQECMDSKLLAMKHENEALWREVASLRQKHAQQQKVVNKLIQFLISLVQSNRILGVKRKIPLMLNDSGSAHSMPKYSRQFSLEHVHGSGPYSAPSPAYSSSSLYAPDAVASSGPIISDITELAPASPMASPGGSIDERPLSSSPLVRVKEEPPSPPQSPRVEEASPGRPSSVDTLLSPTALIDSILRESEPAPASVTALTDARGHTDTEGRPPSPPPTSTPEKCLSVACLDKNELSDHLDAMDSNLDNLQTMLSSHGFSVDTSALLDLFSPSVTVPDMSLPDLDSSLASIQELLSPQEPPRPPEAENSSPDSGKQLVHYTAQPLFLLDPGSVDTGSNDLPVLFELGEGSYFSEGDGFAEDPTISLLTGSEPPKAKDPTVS
# Outline: as §1
# SPIC = target: T2, SPIC (Homo sapiens, UniProt Q8N5J4 1-248); details: protein: recombinant; tags: N-terminal GST; dsDNA, one strand shown
# T2 sequence: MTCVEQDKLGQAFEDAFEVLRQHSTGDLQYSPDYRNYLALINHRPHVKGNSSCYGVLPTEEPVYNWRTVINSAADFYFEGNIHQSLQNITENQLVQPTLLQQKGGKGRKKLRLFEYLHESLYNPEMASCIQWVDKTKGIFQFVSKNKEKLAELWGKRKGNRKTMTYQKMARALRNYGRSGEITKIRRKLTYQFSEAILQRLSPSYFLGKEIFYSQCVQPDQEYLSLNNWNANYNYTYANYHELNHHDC
# Outline: as §1
# ELF4 = ELF4 (Homo sapiens, UniProt Q99607 1-663); details: protein: recombinant; tags: N-terminal GST; dsDNA, one strand shown
# Sequence of ELF4 (Q99607 whole entry): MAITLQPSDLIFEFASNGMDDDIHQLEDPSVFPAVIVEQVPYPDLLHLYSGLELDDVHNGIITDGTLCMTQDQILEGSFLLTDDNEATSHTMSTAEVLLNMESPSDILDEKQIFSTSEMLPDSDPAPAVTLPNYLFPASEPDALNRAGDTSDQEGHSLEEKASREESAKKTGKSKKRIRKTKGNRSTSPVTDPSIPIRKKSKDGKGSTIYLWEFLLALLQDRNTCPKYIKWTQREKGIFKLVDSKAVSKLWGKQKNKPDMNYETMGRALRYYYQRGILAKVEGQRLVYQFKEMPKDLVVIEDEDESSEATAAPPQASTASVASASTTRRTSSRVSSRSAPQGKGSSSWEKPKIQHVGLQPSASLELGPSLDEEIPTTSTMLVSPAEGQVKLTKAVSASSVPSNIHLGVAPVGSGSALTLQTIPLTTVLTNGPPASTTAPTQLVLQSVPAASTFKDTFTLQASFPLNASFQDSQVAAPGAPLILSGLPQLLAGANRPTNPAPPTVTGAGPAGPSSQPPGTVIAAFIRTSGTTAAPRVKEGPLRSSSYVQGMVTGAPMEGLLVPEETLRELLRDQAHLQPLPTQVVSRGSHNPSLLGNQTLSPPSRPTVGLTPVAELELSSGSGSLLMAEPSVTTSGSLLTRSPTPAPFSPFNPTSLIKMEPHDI
# Outline: as §1
# ELK4 = target: T3, ELK4 (Homo sapiens, UniProt P28324-2 1-405); details: protein: recombinant; tags: N-terminal GST; dsDNA, one strand shown
# T3 sequence: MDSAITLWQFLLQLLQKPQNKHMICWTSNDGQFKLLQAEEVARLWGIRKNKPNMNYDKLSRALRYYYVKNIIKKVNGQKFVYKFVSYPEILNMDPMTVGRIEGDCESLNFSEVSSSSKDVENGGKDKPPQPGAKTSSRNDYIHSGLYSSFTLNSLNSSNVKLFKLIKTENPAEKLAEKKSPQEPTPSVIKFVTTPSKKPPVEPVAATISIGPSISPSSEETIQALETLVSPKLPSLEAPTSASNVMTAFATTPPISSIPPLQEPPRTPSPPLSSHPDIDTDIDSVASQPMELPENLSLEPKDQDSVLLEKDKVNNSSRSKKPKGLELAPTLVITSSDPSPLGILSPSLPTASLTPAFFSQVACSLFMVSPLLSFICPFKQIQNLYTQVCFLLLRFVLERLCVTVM
# Outline: as §1
# ETV2 = target: T4, ETV2 (Homo sapiens, UniProt O00321 1-342); details: protein: recombinant; tags: N-terminal GST; dsDNA, one strand shown
# T4 sequence: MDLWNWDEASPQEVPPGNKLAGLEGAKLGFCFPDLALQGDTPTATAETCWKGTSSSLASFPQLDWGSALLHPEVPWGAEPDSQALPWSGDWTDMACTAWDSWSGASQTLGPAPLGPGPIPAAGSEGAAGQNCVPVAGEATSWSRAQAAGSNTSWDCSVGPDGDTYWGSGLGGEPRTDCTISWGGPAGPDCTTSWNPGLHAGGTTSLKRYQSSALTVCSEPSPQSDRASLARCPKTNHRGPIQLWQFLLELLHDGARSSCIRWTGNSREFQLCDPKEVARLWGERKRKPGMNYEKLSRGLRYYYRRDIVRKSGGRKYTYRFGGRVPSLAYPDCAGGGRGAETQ
# Outline: as §1
# ELF3 = target: T5, ELF3 (Homo sapiens, UniProt P78545 1-371); details: protein: recombinant; tags: N-terminal GST; dsDNA, one strand shown
# T5 sequence: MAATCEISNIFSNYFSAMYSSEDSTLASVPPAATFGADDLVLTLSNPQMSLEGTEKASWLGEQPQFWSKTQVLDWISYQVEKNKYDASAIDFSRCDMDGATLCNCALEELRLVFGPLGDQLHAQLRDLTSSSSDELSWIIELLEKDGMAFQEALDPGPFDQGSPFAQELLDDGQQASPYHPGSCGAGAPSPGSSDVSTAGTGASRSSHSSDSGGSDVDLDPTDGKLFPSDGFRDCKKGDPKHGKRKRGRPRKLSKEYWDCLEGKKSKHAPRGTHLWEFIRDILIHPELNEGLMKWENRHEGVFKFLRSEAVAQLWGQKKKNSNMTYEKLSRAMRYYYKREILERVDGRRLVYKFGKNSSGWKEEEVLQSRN
# Outline: as §1
# CRX = CRX (Homo sapiens, UniProt O43186 1-299); details: protein: recombinant; tags: N-terminal GST; dsDNA, one strand shown
# Sequence of CRX (O43186 whole entry): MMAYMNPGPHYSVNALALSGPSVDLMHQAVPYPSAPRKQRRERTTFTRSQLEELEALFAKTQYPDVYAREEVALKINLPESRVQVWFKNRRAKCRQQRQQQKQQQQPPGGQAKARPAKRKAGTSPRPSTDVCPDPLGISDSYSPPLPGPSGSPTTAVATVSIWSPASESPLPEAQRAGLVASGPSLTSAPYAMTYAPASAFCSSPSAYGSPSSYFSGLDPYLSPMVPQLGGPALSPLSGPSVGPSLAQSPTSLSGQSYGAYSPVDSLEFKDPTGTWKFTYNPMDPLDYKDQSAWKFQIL
# Outline: as §1
# ETV1 = ETV1 (Homo sapiens, UniProt P50549 1-477); details: protein: recombinant; tags: N-terminal GST; dsDNA, one strand shown
# Sequence of ETV1 (P50549 whole entry): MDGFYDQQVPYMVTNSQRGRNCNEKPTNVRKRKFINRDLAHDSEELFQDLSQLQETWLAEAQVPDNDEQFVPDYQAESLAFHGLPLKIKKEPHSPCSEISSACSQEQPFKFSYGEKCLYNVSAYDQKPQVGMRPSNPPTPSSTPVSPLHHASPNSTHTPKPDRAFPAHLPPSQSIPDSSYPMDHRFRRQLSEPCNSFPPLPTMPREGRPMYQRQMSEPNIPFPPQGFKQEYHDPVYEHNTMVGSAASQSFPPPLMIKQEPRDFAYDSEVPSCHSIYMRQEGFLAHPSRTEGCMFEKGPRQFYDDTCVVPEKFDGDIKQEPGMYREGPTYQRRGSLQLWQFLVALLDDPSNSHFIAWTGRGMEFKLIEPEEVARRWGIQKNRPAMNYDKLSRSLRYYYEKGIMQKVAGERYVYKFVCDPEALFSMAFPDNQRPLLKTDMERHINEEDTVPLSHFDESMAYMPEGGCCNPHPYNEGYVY
# Outline: as §1
# ERF = target: T6, ERF (Homo sapiens, UniProt P50548 1-548); details: protein: recombinant; tags: N-terminal GST; dsDNA, one strand shown
# T6 sequence: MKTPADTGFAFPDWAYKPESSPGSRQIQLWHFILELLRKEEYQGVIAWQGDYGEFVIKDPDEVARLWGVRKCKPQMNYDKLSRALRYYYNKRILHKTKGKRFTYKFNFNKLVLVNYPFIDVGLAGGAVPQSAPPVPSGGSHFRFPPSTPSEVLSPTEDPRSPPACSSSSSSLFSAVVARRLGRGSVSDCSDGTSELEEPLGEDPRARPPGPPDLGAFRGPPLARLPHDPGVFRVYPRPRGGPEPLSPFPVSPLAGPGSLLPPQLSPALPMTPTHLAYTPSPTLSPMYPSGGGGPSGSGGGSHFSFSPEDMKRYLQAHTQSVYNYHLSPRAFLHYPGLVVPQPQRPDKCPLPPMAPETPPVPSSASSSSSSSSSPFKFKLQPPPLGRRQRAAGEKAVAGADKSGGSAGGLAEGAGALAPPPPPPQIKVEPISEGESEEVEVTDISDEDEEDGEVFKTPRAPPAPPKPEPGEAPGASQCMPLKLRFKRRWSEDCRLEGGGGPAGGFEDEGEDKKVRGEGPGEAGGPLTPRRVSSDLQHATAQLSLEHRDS
# Outline: as §1
# ETV3L = target: T7, ETV3L (Homo sapiens, UniProt Q6ZN32 1-361); details: protein: recombinant; tags: N-terminal GST; dsDNA, one strand shown
# T7 sequence: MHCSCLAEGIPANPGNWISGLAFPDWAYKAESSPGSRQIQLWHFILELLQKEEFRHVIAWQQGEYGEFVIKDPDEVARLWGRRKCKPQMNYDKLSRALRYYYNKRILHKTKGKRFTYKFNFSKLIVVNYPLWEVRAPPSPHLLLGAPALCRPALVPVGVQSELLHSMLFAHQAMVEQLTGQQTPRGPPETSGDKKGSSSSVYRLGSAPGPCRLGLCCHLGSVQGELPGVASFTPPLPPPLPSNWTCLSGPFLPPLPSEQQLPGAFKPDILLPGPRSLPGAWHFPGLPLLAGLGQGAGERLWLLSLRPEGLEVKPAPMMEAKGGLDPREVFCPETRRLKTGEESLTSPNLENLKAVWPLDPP
# Outline: as §1
# ETS2 = target: T8, ETS2 (Homo sapiens, UniProt P15036 1-469); details: protein: recombinant; tags: N-terminal GST; dsDNA, one strand shown
# T8 sequence: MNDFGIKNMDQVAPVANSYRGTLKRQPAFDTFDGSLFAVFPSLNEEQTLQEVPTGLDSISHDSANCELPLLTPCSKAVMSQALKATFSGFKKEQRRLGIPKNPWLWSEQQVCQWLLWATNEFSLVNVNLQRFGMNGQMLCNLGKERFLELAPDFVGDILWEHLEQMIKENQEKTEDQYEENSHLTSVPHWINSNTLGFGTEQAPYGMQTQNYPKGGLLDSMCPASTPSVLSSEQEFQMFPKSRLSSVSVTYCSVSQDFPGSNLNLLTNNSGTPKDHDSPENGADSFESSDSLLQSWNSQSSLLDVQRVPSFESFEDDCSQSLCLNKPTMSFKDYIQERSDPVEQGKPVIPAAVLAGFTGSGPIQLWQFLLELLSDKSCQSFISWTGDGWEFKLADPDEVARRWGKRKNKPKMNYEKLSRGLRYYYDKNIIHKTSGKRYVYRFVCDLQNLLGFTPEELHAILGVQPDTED
# Outline: as §1
# SPDEF = target: T9, SPDEF (Homo sapiens, UniProt O95238 1-335); details: protein: recombinant; tags: N-terminal GST; dsDNA, one strand shown
# T9 sequence: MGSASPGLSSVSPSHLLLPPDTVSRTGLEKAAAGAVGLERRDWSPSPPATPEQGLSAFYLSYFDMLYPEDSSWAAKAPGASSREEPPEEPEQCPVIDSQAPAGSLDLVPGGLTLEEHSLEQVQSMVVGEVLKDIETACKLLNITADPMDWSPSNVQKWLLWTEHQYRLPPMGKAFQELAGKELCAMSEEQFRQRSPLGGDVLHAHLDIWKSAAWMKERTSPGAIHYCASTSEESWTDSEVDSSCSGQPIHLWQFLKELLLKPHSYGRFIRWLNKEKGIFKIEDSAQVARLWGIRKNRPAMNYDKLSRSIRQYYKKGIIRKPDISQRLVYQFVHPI
# Outline: as §1
# ETV7 = target: T10, ETV7 (Homo sapiens, UniProt Q9Y603 1-341); details: protein: recombinant; tags: N-terminal GST; dsDNA, one strand shown
# T10 sequence: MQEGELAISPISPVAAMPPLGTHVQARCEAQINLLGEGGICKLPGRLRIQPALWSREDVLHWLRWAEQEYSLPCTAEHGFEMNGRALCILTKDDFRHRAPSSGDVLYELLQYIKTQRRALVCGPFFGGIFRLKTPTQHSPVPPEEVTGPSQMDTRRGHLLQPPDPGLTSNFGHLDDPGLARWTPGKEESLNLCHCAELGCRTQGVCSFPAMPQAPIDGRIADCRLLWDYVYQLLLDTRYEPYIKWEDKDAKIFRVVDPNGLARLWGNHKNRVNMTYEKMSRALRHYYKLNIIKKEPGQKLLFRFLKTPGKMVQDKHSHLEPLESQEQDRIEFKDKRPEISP
# Outline: as §1
# ELF5 = target: T11, ELF5 (Homo sapiens, UniProt Q9UKW6-2 1-255); details: protein: recombinant; tags: N-terminal GST; dsDNA, one strand shown
# T11 sequence: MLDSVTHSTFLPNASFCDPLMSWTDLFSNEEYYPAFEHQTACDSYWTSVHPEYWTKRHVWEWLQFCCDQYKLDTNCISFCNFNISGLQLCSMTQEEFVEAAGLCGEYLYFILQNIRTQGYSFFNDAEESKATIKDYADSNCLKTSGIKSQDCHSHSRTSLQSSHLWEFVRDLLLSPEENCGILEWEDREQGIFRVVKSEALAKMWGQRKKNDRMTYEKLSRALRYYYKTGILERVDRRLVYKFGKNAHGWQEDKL
# Outline: as §1
# ETV3 = target: T12, ETV3 (Homo sapiens, UniProt P41162-2 1-143); details: protein: recombinant; tags: N-terminal GST; dsDNA, one strand shown
# T12 sequence: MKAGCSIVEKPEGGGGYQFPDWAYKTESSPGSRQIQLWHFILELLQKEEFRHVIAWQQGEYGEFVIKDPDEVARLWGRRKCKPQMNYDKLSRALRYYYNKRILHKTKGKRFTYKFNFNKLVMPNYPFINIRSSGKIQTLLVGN
# Outline: as §1
# ETV6 = ETV6 (Homo sapiens, UniProt P41212 1-452); details: protein: recombinant; tags: N-terminal GST; dsDNA, one strand shown
# Sequence of ETV6 (P41212 whole entry): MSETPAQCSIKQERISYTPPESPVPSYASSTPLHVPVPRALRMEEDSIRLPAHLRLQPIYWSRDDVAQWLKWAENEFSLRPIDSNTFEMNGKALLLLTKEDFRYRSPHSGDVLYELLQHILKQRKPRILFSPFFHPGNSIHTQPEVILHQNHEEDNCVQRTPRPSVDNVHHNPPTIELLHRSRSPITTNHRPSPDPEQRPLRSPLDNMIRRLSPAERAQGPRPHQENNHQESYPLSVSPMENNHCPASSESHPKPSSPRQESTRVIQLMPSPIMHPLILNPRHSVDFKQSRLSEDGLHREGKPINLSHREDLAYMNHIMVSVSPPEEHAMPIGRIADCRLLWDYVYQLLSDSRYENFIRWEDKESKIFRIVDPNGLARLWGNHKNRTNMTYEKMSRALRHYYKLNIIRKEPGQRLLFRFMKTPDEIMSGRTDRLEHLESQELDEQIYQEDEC
# Outline: as §1
sequence,measurement,setting,value
CCCTTT,binding signal,FEV,"1.46 fold enrichment (6-mer frequency, TF over GST control)"
same,binding signal,ETV5,"1.45 fold enrichment (6-mer frequency, TF over GST control)"
same,binding signal,HSF1,"1.25 fold enrichment (6-mer frequency, TF over GST control)"
same,binding signal,SPIC,"1.34 fold enrichment (6-mer frequency, TF over GST control)"
same,binding signal,ELF4,"1.49 fold enrichment (6-mer frequency, TF over GST control)"
same,binding signal,ELK4,"1.34 fold enrichment (6-mer frequency, TF over GST control)"
same,binding signal,ETV2,"1.33 fold enrichment (6-mer frequency, TF over GST control)"
same,binding signal,ELF3,"1.68 fold enrichment (6-mer frequency, TF over GST control)"
same,binding signal,CRX,"1.35 fold enrichment (6-mer frequency, TF over GST control)"
same,binding signal,ETV1,"1.4 fold enrichment (6-mer frequency, TF over GST control)"
same,binding signal,ERF,"1.42 fold enrichment (6-mer frequency, TF over GST control)"
same,binding signal,ETV3L,"1.51 fold enrichment (6-mer frequency, TF over GST control)"
same,binding signal,ETS2,"1.37 fold enrichment (6-mer frequency, TF over GST control)"
same,binding signal,SPDEF,"1.51 fold enrichment (6-mer frequency, TF over GST control)"
same,binding signal,ETV7,"1.34 fold enrichment (6-mer frequency, TF over GST control)"
same,binding signal,ELF5,"1.52 fold enrichment (6-mer frequency, TF over GST control)"
same,binding signal,ETV3,"1.36 fold enrichment (6-mer frequency, TF over GST control)"
same,binding signal,ETV6,"1.4 fold enrichment (6-mer frequency, TF over GST control)"
